Hits are enriched below; roughly 2.4% of the tested compounds scored in any of these assays.
TsaE inh: YjeE (TsaE) inhibition, E. coli; Potency, µM; purified YjeE enzyme, qHTS inhibition assay; actives 0.05% (n = 71,000)
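Fluorescence polarization of a BODIPY Texas Red–ADP probe (2 uM) bound to purified YjeE (10 uM) was read after 15 min room-temperature incubation with compounds. Loss of polarization marks inhibitors; ADP serves as titrated control.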
DNA Pol III inh: DNA polymerase III holoenzyme inhibition. reconstituted DNA polymerase III holoenzyme replication, biochemical. actives 0.25% (n = 71,000). Potency, µM (highest dose often 57.1 µM), for the others: at the top dose activity change, negative = inhibition; also: potency is read from the fitted curve at half-maximal effect; % is scaled to controls: 0 for no effect and ±100 for the full control effect
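Reconstituted *E. coli* holoenzyme (0.35 nM Pol III, 1 nM beta, 154 nM SSB, 2 nM primase) was preincubated with compound for 15 min at RT. Synthesis on 1.4 nM ssM13Gori ran 35 min, then was stopped with PicoGreen/EDTA and read as dsDNA fluorescence.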
ALOX15 inhib: 15-hLO (ALOX15) enzyme inhibition; P16050; purified 15hLO-1, xylenol orange hydroperoxide absorbance; Potency, µM (titrated, usually from 57.1 µM), inactives show at the top dose activity change, negative = inhibition, hits mostly inhibitors; actives 1.4% (n = 74,000); also: potency is read from the fitted curve at half-maximal effect; % is scaled to controls: 0 for no effect and ±100 for the full control effect; nearly all actives have a fitted effect of over 55% in size
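Purified human 15hLO-1 (40 nM final) in 25 mM Hepes pH 7.5, 0.01% Triton X-100 was preincubated with compound 15 min at room temperature, then reacted 6 min with 50 uM arachidonic acid; hydroperoxide detected by Fe-XO, 573/405 nm absorbance ratio.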
BRCT PPI red: inhibitors of human BRCA1 BRCT-phosphoprotein interaction (red fluorophore); actives 0.03% (n = 75,000); Potency, µM (doses to about 76.9 µM), inactives show at the highest dose activity change, negative = inhibition, usual class: inhibitors; BRCT-phosphopeptide binding, red fluorescence polarization; P38398; also: % is scaled to controls: 0 for no effect and ±100 for the full control effect
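Fluorescence polarization: 100 nM His-tagged BRCA1 BRCT with 100 nM TAMRA-labelled phospho-BACH1 decapeptide, phosphate buffer pH 7.3 with 150 mM NaCl, DTT, 0.01% Tween 20; 12 min RT. Binding inhibition seen as FP decrease.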
BRCT inh green: inhibitors of human BRCA1 BRCT-phosphoprotein interaction (green fluorophore). Potency, µM (highest dose often 76.9 µM), without a hit: top-dose activity change, negative = inhibition, usual class: inhibitors. actives 0.05% (n = 75,000). BRCA1 BRCT-phosphopeptide binding, green fluorescence polarization;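 also: potency is read from the fitted curve at half-maximal effect; plate controls were peptide without protein for full effect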
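Compounds were incubated for 12 min at room temperature with a complex of 100 nM fluorescein-tagged pBACH1 decapeptide and 250 nM His-tagged BRCT protein. Buffer was phosphate pH 7.3 with EDTA, DTT and Tween 20. Disruption of binding lowers the polarization signal.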
ERK AVP inh: inhibitors of vasopressin-stimulated ERK signaling pathway; HEK293-V1b, vasopressin-stimulated pERK AlphaScreen; Potency, µM (series often up to 57.5 µM), inactives show at the top dose activity, negative = inhibition, most hits filed as inhibitors; actives 0.99% (n = 72,000); AID 995; also: potency is read from the fitted curve at half-maximal effect; % is scaled to controls: 0 for no effect and ±100 for the full control effect; nearly all actives have a fitted effect of over 55% in size
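Overnight-seeded V1b-HEK293 cells in 1% FBS got compound, then vasopressin (25 nM final, 5 min, 37C), then lysis buffer. AlphaScreen detection of phospho-ERK; activity normalized to basal and full-stimulation controls.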
Numbers without * were called inactive; ! = not confirmed by another sample; [ ] = another dose, or the depositor's remark. Calls follow the shape of the dose curve; as a rule, active = well fitted curve in the direction sought with a large enough effect; inconclusive = small, poorly fitted or top-dose-only effect, or another doubt; inactive = no such curve, though single readings can be large; an effect the other way counts as inactive or inconclusive.

`c1ccc(Nc2nc(-c3ccc4c(c3)OCO4)nc3ccccc23)cc1` gave TsaE inh inactive, DNA Pol III inh -3.7%, ALOX15 inhib inconclusive, BRCT PPI red -0.4%, BRCT inh green -0.1% and ERK AVP inh 15.8µM*.
Screening S=C(c1ccc(-c2ccc(Cl)c(Cl)c2)o1)N1CCOCC1 returned TsaE inh inactive, DNA Pol III inh 8.9%, ALOX15 inhib inconclusive, BRCT PPI red 0.4%, BRCT inh green 1.1% and ERK AVP inh inconclusive.
`COc1cc(/C=C\C(=O)CC(=O)/C=C\c2ccc(O)c(OC)c2)ccc1O` gave TsaE inh inactive and DNA Pol III inh 69.7%.
`NC(=O)NC(=O)Nc1ccccc1Cl` gave TsaE inh inactive, DNA Pol III inh 4.6%, ALOX15 inhib -2.8%, BRCT PPI red -1.3%, BRCT inh green -7.5% and ERK AVP inh -7.4%.
C[C@@]12C(=O)OC(=O)[C@]1(C)[C@H]1CC[C@@H]2O1 was read as TsaE inh inactive, DNA Pol III inh -4.6%[25.6 µM], ALOX15 inhib 21.1%[25.6 µM], BRCT PPI red 0.0%[34.4 µM], BRCT inh green -1.7%[34.4 µM] and ERK AVP inh 5.01µM*.
For Oc1ccc(N=Cc2ccc(O)c(O)c2)cc1 the results were TsaE inh inconclusive, DNA Pol III inh -24.6%, ALOX15 inhib 12.6µM*, BRCT PPI red -1.5%, BRCT inh green -2.2% and ERK AVP inh inconclusive.
For Fc1ccc(CNc2nc(-c3ccco3)cc(C(F)(F)F)n2)cc1 the results were TsaE inh inactive, DNA Pol III inh -6.5%, ALOX15 inhib 25.1µM*, BRCT PPI red -1.8%, BRCT inh green 17.0% and ERK AVP inh 10.6%.
`O=C(Nc1cccc(Oc2ccc3c(c2)C(=O)NC3=O)c1)c1ccco1` gave TsaE inh inactive, DNA Pol III inh -15.6%, ALOX15 inhib 15.8µM*, BRCT PPI red 1.7%, BRCT inh green -1.0% and ERK AVP inh -28.4%.
`COc1ccc(-c2noc(CSc3nc(N)c(-c4ccccc4)c(=O)[nH]3)n2)cc1` gave TsaE inh inactive, DNA Pol III inh -4.0%, ALOX15 inhib -26.1%, BRCT PPI red -2.0%, BRCT inh green 1.3% and ERK AVP inh 12.6µM*.
O=C1C=CC(=O)c2c(O)c(Cl)c(Cl)c(O)c21 was read as ALOX15 inhib 1µM*, BRCT PPI red inconclusive, BRCT inh green inconclusive and ERK AVP inh inconclusive.
COC(=O)C/C=C\[C@@H](C)[C@@H]1C=C[C@H](OC(C)=O)[C@H](COC(C)=O)O1 was read as ALOX15 inhib 8.3%[11.4 µM], BRCT PPI red 2.3%[15.4 µM], BRCT inh green -1.1%[15.4 µM] and ERK AVP inh 22.6%[11.5 µM].
COc1ccc(-c2nc3cnc(N4CCOCC4)nc3n(Cc3cccc(OC)c3)c2=O)cc1 was read as TsaE inh inactive, DNA Pol III inh -6.2%, ALOX15 inhib -2.4%, BRCT PPI red 0.3%, BRCT inh green 0.5% and ERK AVP inh 6.3%.
Screening CCc1ccc(NC(=O)Nc2cccs2)cc1 returned TsaE inh inactive, DNA Pol III inh -5.1%, ALOX15 inhib 25.1µM*, BRCT PPI red 0.2%, BRCT inh green -3.9% and ERK AVP inh 4.2%.
CC(C)=NOCc1ccc(-c2cn([C@@H]3COC[C@@H]3O)nn2)cc1 was read as ALOX15 inhib 1.6%[11.4 µM], BRCT PPI red 0.7%[15.4 µM], BRCT inh green 1.2%[15.4 µM] and ERK AVP inh 12.2%[11.5 µM].
`CCOC(=O)c1ccc(N=Cc2nc3ccccc3n2C)cc1` gave TsaE inh inactive, DNA Pol III inh -2.8%, ALOX15 inhib 8.1%, BRCT PPI red -2.5%, BRCT inh green -2.6% and ERK AVP inh 1.3%.
O=C(Nc1cccs1)Nc1ccccc1Cl was read as TsaE inh inactive, DNA Pol III inh -6.3%, ALOX15 inhib 12.6µM*, BRCT PPI red -0.3%, BRCT inh green 2.8% and ERK AVP inh inconclusive.
O=C(c1cc(-c2ccc(O)cc2)on1)N1CCc2ccccc2C1 was read as TsaE inh inactive, DNA Pol III inh -4.1%, ALOX15 inhib 15.8µM*, BRCT PPI red 0.6%, BRCT inh green 3.2% and ERK AVP inh 31.6µM*.
Cc1ccc([N+](=O)[O-])cc1S(=O)(=O)N(C)C was read as ALOX15 inhib 25.1µM*!, BRCT PPI red 1.7%, BRCT inh green -2.0% and ERK AVP inh 0.2%.
S=C(c1ccc(-c2ccccc2Cl)o1)N1CCOCC1 was read as TsaE inh inactive, DNA Pol III inh -7.9%, ALOX15 inhib inconclusive, BRCT PPI red 1.0%, BRCT inh green -2.4% and ERK AVP inh 25.1µM*.
Cc1cccc(N2CCN(C(=O)CCNS(=O)(=O)c3ccc4c(c3)CCC(=O)N4)CC2)c1C was read as TsaE inh inactive, DNA Pol III inh 3.0%, ALOX15 inhib inconclusive, BRCT PPI red -0.1%, BRCT inh green 2.3% and ERK AVP inh 25.1µM*.
`c1cncc(-c2nn3c(Cn4cnc5ccccc54)nnc3s2)c1` gave TsaE inh inactive, DNA Pol III inh -5.3%, ALOX15 inhib 3.98µM*, BRCT PPI red -3.8%, BRCT inh green 3.0% and ERK AVP inh -28.8%.
`CC1(C)CC(N=C=O)CC(C)(CN=C=O)C1` (centres undefined) gave TsaE inh inactive, DNA Pol III inh -8.2%, ALOX15 inhib -12.2%, BRCT PPI red 1.1%, BRCT inh green -0.7% and ERK AVP inh 25.1%.
Screening O=C(/C=C/c1ccc(O)c(O)c1)O[C@@H](C(=O)O)[C@@H](OC(=O)/C=C/c1ccc(O)c(O)c1)C(=O)O returned TsaE inh inactive, DNA Pol III inh -6.4%, ALOX15 inhib inconclusive, BRCT PPI red -0.8%, BRCT inh green -1.4% and ERK AVP inh -15.6%.
`c1ccc2c(c1)c1ccccc1n2Cn1c2ccccc2c2ccccc21` gave TsaE inh inactive, DNA Pol III inh -5.5%[11.4 µM], ALOX15 inhib -2.0%[11.4 µM], BRCT PPI red -0.3%[15.4 µM], BRCT inh green -1.2%[15.4 µM] and ERK AVP inh -14.9%[11.5 µM].
`Cc1ccc(C(=O)N2CCN(c3ccccc3)CC2)cc1C` gave TsaE inh inactive, DNA Pol III inh 1.1%, ALOX15 inhib -20.1%, BRCT PPI red 0.6%, BRCT inh green -2.5% and ERK AVP inh 51.7%.
`CN(C)c1ccc(-c2nn3c(C4CCCCC4)nnc3s2)cc1` gave TsaE inh inactive, DNA Pol III inh -2.0%, ALOX15 inhib 13.5%, BRCT PPI red -1.9%, BRCT inh green -0.9% and ERK AVP inh -18.8%.

Assay outcomes deposited in PubChem BioAssay by National Center for Advancing Translational Sciences (NCATS).
